Hits are enriched below; roughly 13% of the tested compounds scored in any of these assays.
Shiga toxin inh – A qHTS for Small Molecule Inhibitors of Shiga Toxin | 9.2% of 290,000 active | Vero cells, Shiga toxin protein synthesis inhibition reporter | inhibition, % at 38.7 µM; in the data active means inhibition mostly above about 28%, no sharp cut-off; inactive means mostly below about 43%; further: 0% is about no effect
HCV inh – qHTS Assay for Inhibitors of Hepatitis C Virus (HCV); AID 651820, 2012; Huh7.5.1 HCVcc-Cre infection, luciferase reporter, 44 h; Potency, µM (highest dose often 41.8 µM), inactives show at the top dose activity change, negative = inhibition, usual class: inhibitors; 3.4% of 340,000 active; active means well fitted inhibition curve with a large enough effect; inconclusive means small, poorly fitted or top-dose-only effect, or another doubt; inactive means no such curve, though single readings can be large or run the other way; further: potency means the concentration at half of the fitted maximal effect; on the % scale 0 is the no-effect control and ±100 the full control effect
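Antiviral activity was scored by luciferase reporter output from cells infected with HCVcc-Cre (~0.5 moi) in presence of compound, 44 h infection period, cells seeded 1,000/well 4 h prior.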
FMDV inh – High Throughput Screening for Foot and Mouth Disease Virus Antivirals; 1.2% of 410,000 active; Potency, µM (top dose mostly 57.9 µM), for inactives: at the top dose activity change, negative = inhibition, most hits filed as inhibitors; FMDV antiviral cell-based qHTS; AID 1159524, 2015; calls by dose curve; tested in HEK293T cells; further: read-out not given here; potency means the concentration at half of the fitted maximal effect; on the % scale 0 is the no-effect control and ±100 the full control effect; nearly all actives have a fitted effect of over 45% in size
LASV entry inh – qHTS for Inhibitors of binding or entry into cells for Lassa Virus. AID 540256, 2011. Lassa virus pseudotype entry inhibition, cell reporter. Potency, µM (titrated, usually from 37.9 µM), for inactives: at the top dose activity change, negative = inhibition, usual class: inhibitors. 1.2% of 300,000 active; calls by dose curve; tested in HEK293 cells; further: potency means the concentration at half of the fitted maximal effect; on the % scale 0 is the no-effect control and ±100 the full control effect; nearly all actives have a fitted effect of over 50% in size
MARV entry inh – qHTS for inhibitors of binding or entry into cells for Marburg Virus; Potency, µM (doses to about 37.8 µM), inactives show top-dose activity change, negative = inhibition, hits mostly inhibitors; Marburg virus pseudotyped entry inhibition, cell reporter; 1.8% of 300,000 active; calls by dose curve; tested in HEK293 cells; further: potency means the concentration at half of the fitted maximal effect; on the % scale 0 is the no-effect control and ±100 the full control effect
Cycloheximide cs – Cycloheximide Counterscreen for Small Molecule Inhibitors of Shiga Toxin | cell reporter, cycloheximide protein synthesis inhibition counterscreen | 12% of 300,000 active | AID 2314, 2010 | max response, %; in the data active means max response mostly above about 13%, no sharp cut-off; inactive means mostly below about 14%; further: read at 38.3 µM for the half of the compounds with a filed dose; 0% is about no effect
* marks the source's active call; other numbers are inactive results; [ ] = dose if it differs, or a comment.

Results for CCOC(=O)c1ccccc1NC1c2ccccc2C(=O)N1c1ccc(C)cn1 (configuration not stated) ?
Shiga toxin inh: 38.7; HCV inh: inconclusive; FMDV inh: 28.2%; LASV entry inh: 5.4%; MARV entry inh: 6.0%; Cycloheximide cs: 21.3*

How did CCN(CC)c1ccc(NC(=O)Cn2c(C(C)NC(=O)c3ccccc3)nc3ccccc32)cc1 (configuration not stated) do in these assays?
Shiga toxin inh: -13.0; HCV inh: 4.7%; FMDV inh: -21.3%; LASV entry inh: 13.8%; MARV entry inh: -20.1%; Cycloheximide cs: -7.7

What do the screens show for `CCc1c(C)nc(N)n2c(SCC(=O)Nc3ccccc3)nnc12`?
Shiga toxin inh: -10.7; HCV inh: -15.8%; FMDV inh: -0.4%; LASV entry inh: 0.3%; MARV entry inh: inconclusive; Cycloheximide cs: 1.8

How did Cc1cccc(OCCCC(=O)Nc2ccc(Br)cc2)c1 do in these assays?
Shiga toxin inh: 4.7; HCV inh: inconclusive; FMDV inh: -19.9%; LASV entry inh: -3.6%; MARV entry inh: 11.2µM*; Cycloheximide cs: 0.8

Results for CCc1ccc(C(=O)Nc2ccc3nc(C)ccc3c2)cc1 ?
Shiga toxin inh: 48.5; HCV inh: inconclusive; FMDV inh: 20.5%; LASV entry inh: inconclusive; MARV entry inh: inconclusive; Cycloheximide cs: 31.1*

What do the screens show for `CC(/C=C/c1ccco1)=N\NC(=O)CNc1ccc2ccccc2c1`?
Shiga toxin inh: 16.1; HCV inh: -6.3%; FMDV inh: 9.0%; Cycloheximide cs: 9.3

Results for c1coc(-c2nnc3sc(-c4cccs4)nn23)c1 ?
Shiga toxin inh: 45.1; HCV inh: -2.5%; FMDV inh: -8.6%; LASV entry inh: -0.9%; MARV entry inh: 8.2%; Cycloheximide cs: 13.6*

Results for NC(=O)[C@H]1CC2(CC(c3cccc(NC(=O)COc4ccc(Cl)cc4)c3)=NO2)CN1C(=O)Cc1ccc([N+](=O)[O-])cc1 (some centres not stated) ?
Shiga toxin inh: -4.0; HCV inh: 1.58µM*; FMDV inh: inconclusive; Cycloheximide cs: -0.7

How did COc1ccc(/C=N/NC(=O)CCn2c3ccccc3c3ccccc32)cc1O do in these assays?
Shiga toxin inh: -7.4; HCV inh: 6.31µM*; LASV entry inh: inconclusive; MARV entry inh: inconclusive; Cycloheximide cs: 2.8

How did CCc1n[n+](CC(=O)c2ccccc2)c(N)s1 do in these assays?
Shiga toxin inh: 53.3; HCV inh: -10.9%; FMDV inh: -51.9%; LASV entry inh: 7.94µM*; MARV entry inh: inconclusive; Cycloheximide cs: 21.7*

How did Cc1ccc(NC(=O)/C=C2\NC(=O)CS2)cc1 do in these assays?
Shiga toxin inh: 61.5*; HCV inh: 11.5%; FMDV inh: 44.4%; LASV entry inh: 9.9%; MARV entry inh: 9.8%[46.1 µM]; Cycloheximide cs: 45.1*

Results for Cc1cc(C)c2c(N)c(C(=O)N3CCN(c4ncccn4)CC3)sc2n1 ?
Shiga toxin inh: 52.6; HCV inh: 4.8%; FMDV inh: 11.0%; LASV entry inh: 0.5%; MARV entry inh: inconclusive; Cycloheximide cs: 30.7*

How did CCc1nc(SCc2cc(=O)c3cc(F)ccc3[nH]2)n[nH]1 do in these assays?
FMDV inh: -6.9%; LASV entry inh: 3.2%[46.1 µM]

How did CCCCN1C[C@H](C)[C@@H](CC(=O)Nc2ccccc2)C1=O do in these assays?
FMDV inh: 0.0%

What do the screens show for `COc1cccc(NC(=O)CC(C)=O)c1`?
Shiga toxin inh: -3.1; HCV inh: 2.4%; FMDV inh: -10.2%; LASV entry inh: 3.7%; MARV entry inh: -6.3%; Cycloheximide cs: 7.2

How did COCCCn1c(=N)c(C(=O)NCc2ccc3c(c2)OCO3)cc2c(=O)n3cccc(C)c3nc21 do in these assays?
HCV inh: -6.9%; FMDV inh: -4.0%

What do the screens show for `CC(=O)Oc1ccc(C2(c3ccc(OC(C)=O)cc3)C(=O)Nc3ccccc32)cc1`?
Shiga toxin inh: -5.4; Cycloheximide cs: -4.6
